Source: PubChem BioAssay
Records with an inconclusive call do not appear. Calls of active or inactive are those of the source.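 The calls were made as follows, unless noted: active = normalized viability below 100% at a tested concentration; inactive = the rest.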

Legend:
[1] = growth inhibition of DIPG glioma cells, dose response, cell-based, SU-DIPG-XVII, MIPE5.0, CellTiter-Glo, qHTS (AID 1347060; cut-off not given, nearly all actives have AC50 up to about 26 µM;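 also: cells exposed to compound for 48 hours before viability readout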); settings: SU-DIPG-XVII viability, CellTiter-Glo ATP luminescence
[2] = growth inhibition of DIPG glioma cells, dose response, cell-based, SU-DIPG-XIII, MIPE4.0, CellTiter-Glo, qHTS (AID 1347061; cut-off not given, nearly all actives have AC50 up to about 37 µM;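 also: cells exposed to compound for 48 hours before readout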); settings: SU-DIPG-XIII viability, CellTiter-Glo ATP luminescence
[3] = growth inhibition of DIPG glioma cells, dose response, cell-based, JHH-DIPG-1, MIPE4.0, CellTiter-Glo, qHTS (AID 1347062; cut-off not given, nearly all actives have AC50 up to about 27 µM;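 as to AC50: cells exposed to compound for two days before readout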); settings: JHH-DIPG-1 viability, CellTiter-Glo ATP luminescence
[4] = growth inhibition of DIPG glioma cells, dose response, cell-based, SU-DIPG-IV, MIPE4.0, CellTiter-Glo, qHTS (AID 1347063; cut-off not given, nearly all actives have AC50 up to about 30 µM;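 also: compound exposure lasted 48 hours before the viability readout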); settings: SU-DIPG-IV viability, CellTiter-Glo ATP luminescence
[5] = viability loss in pontine glioma line – cell-based, SU-DIPG-XXV, MIPE5.0, CellTiter-Glo, qHTS, dose response (AID 1347065; cut-off not given, nearly all actives have AC50 up to about 26 µM;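 also: cells exposed to compound for 48 hours before ATP readout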); settings: CellTiter-Glo ATP luminescence
[6] = SU-DIPG-VI glioma cell viability, MIPE4.0 library, CellTiter-Glo luminescence, qHTS (AID 1347066; cut-off not given, nearly all actives have AC50 up to about 30 µM;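 also: cells exposed to compound for 48 hours before readout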); settings: CellTiter-Glo ATP luminescence
[7] = sensitizers of A549 cells to miR-34 induction, primary screen, imaging, A549 dox-inducible miR-34, nuclei and caspase counts (AID 1347080;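 active = compounds whose cell count with miR-34 switched on is under 0.7 times the count with it off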); settings: A549 miR-34 inducible, Hoechst nuclei count, 48 h
[8] = modifiers of HSF1 nuclear foci, imaging, Selleck Cancer Library (AID 1347162; in the data active = plate-normalised HSF1 focus index below about 0.46); settings: human cells, at 10 µM; SSMD: measured here: HSF1 foci SSMD mean; cell count: measured here: cell number; plate-normalised HSF1 focus index: stronger effect = lower value
[9] = ovarian cancer cell viability with rucaparib, profiling panel, oncology-focused library, rucaparib conditional (AID 1508598); settings: patient-derived ovarian cancer cells, CellTiter-Glo viability, 144 h, stronger effect = lower value
[10] = JHH-DIPG-1 glioma cell viability, MIPE5.0 library, CellTiter-Glo luminescence, qHTS (AID 1347067; cut-off not given, nearly all actives have AC50 up to about 26 µM;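 also: cells exposed to compound for 48 hours before readout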); settings: JHH-DIPG-1 glioma viability, CellTiter-Glo ATP luminescence
[11] = survival rescue of mitochondrial mutant cells in low glucose, primary screen, MELAS cybrids, Rieske KO mouse fibroblasts, CellTiter-Glo (AID 1508586;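 active = mean z-score across replicates of 1.96 or higher in either the MELAS or the Rieske mutant cell line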;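 also: z relative to plate mean and SD of compound and empty wells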)
[12] = SU-DIPG-XXV glioma cell viability, MIPE5.0 library, qHTS (AID 1347068; cut-off not given, nearly all actives have IC50 up to about 30 µM;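 also: cells exposed to compound for 48 hours before viability readout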)
[13] = stronger effect = lower value, cell number ratio, induced over uninduced
[14] = measured here: relative caspase fold change +Dox/-Dox
[15] = measured here: total cells with miR-34 induction, stronger effect = lower value
[16] = measured here: total cells without miR-34 induction
[17] = at 0.000305 µM, OCI-C5x cells, with rucaparib 10 µM, 100% = cells with rucaparib alone
[18] = at 0.000305 µM, OCI-C5x cells, without rucaparib
[19] = at 0.000305 µM, OCI-P5x cells, with rucaparib 20 µM, 100% = cells with rucaparib alone
[20] = at 0.000305 µM, OCI-P5x cells, without rucaparib
[21] = at 0.00122 µM, OCI-C5x cells, with rucaparib 10 µM, 100% = cells with rucaparib alone
[22] = at 0.00122 µM, OCI-C5x cells, without rucaparib
[23] = at 0.00122 µM, OCI-P5x cells, with rucaparib 20 µM, 100% = cells with rucaparib alone
[24] = at 0.00122 µM, OCI-P5x cells, without rucaparib
[25] = at 0.00488 µM, OCI-C5x cells, with rucaparib 10 µM, 100% = cells with rucaparib alone
[26] = at 0.00488 µM, OCI-C5x cells, without rucaparib
[27] = at 0.00488 µM, OCI-P5x cells, with rucaparib 20 µM, 100% = cells with rucaparib alone
[28] = at 0.00488 µM, OCI-P5x cells, without rucaparib
[29] = at 0.0195 µM, OCI-C5x cells, with rucaparib 10 µM, 100% = cells with rucaparib alone
[30] = at 0.0195 µM, OCI-C5x cells, without rucaparib
[31] = at 0.0195 µM, OCI-P5x cells, with rucaparib 20 µM, 100% = cells with rucaparib alone
[32] = at 0.0195 µM, OCI-P5x cells, without rucaparib
[33] = at 0.0781 µM, OCI-C5x cells, with rucaparib 10 µM, 100% = cells with rucaparib alone
[34] = at 0.0781 µM, OCI-C5x cells, without rucaparib
[35] = at 0.0781 µM, OCI-P5x cells, with rucaparib 20 µM, 100% = cells with rucaparib alone
[36] = at 0.0781 µM, OCI-P5x cells, without rucaparib
[37] = at 0.313 µM, OCI-C5x cells, with rucaparib 10 µM, 100% = cells with rucaparib alone
[38] = at 0.313 µM, OCI-C5x cells, without rucaparib
[39] = at 0.313 µM, OCI-P5x cells, with rucaparib 20 µM, 100% = cells with rucaparib alone
[40] = at 0.313 µM, OCI-P5x cells, without rucaparib
[41] = at 1.25 µM, OCI-C5x cells, with rucaparib 10 µM, 100% = cells with rucaparib alone
[42] = at 1.25 µM, OCI-C5x cells, without rucaparib
[43] = at 1.25 µM, OCI-P5x cells, with rucaparib 20 µM, 100% = cells with rucaparib alone
[44] = at 1.25 µM, OCI-P5x cells, without rucaparib
[45] = at 5 µM, OCI-C5x cells, with rucaparib 10 µM, 100% = cells with rucaparib alone
[46] = at 5 µM, OCI-C5x cells, without rucaparib
[47] = at 5 µM, OCI-P5x cells, with rucaparib 20 µM, 100% = cells with rucaparib alone
[48] = at 5 µM, OCI-P5x cells, without rucaparib

## CC(C)[C@H](C(=O)Nc1ccc(C(=O)NO)cc1)c1ccccc1
[1]
  AC50: 1.86 µM (active)
[2]
  AC50: 3.72 µM (active)
[3]
  AC50: 1.87 µM (active)
[4]
  AC50: 2.35 µM (active)
[5]
  AC50: 1.32 µM (active)
[6]
  AC50: 0.833 µM (active)
[7]; [13]
  fold change: 0.834 (inactive)
[7]; [14]
  fold change: 1.7
[7]; [15]
  cell count: 1610
[7]; [16]
  cell count: 1930
[8]
  SSMD: -4.69
  cell count: 7300
  plate-normalised HSF1 focus index: 0.833 (inactive)
[9]; [17]
  viability: 112% (inactive)
[9]; [18]
  viability: 136% (inactive)
[9]; [19]
  viability: 105% (inactive)
[9]; [20]
  viability: 114% (inactive)
[9]; [21]
  viability: 116% (inactive)
[9]; [22]
  viability: 139% (inactive)
[9]; [23]
  viability: 102% (inactive)
[9]; [24]
  viability: 116% (inactive)
[9]; [25]
  viability: 104% (inactive)
[9]; [26]
  viability: 135% (inactive)
[9]; [27]
  viability: 87.9% (active)
[9]; [28]
  viability: 107% (inactive)
[9]; [29]
  viability: 101% (inactive)
[9]; [30]
  viability: 139% (inactive)
[9]; [31]
  viability: 89.2% (active)
[9]; [32]
  viability: 110% (inactive)
[9]; [33]
  viability: 99.7% (active)
[9]; [34]
  viability: 145% (inactive)
[9]; [35]
  viability: 82.7% (active)
[9]; [36]
  viability: 92.5% (active)
[9]; [37]
  viability: 46.8% (active)
[9]; [38]
  viability: 41.1% (active)
[9]; [39]
  viability: 49.2% (active)
[9]; [40]
  viability: 66.8% (active)
[9]; [41]
  viability: 10.3% (active)
[9]; [42]
  viability: 11% (active)
[9]; [43]
  viability: 31.4% (active)
[9]; [44]
  viability: 39.9% (active)
[9]; [45]
  viability: 5.04% (active)
[9]; [46]
  viability: 5.5% (active)
[9]; [47]
  viability: 2.82% (active)
[9]; [48]
  viability: 3.14% (active)

## O=C(O)c1ccc(Nc2ncc3c(n2)-c2ccc(Cl)cc2C(c2c(F)cccc2F)=NC3)cc1
[1]
  AC50: 4.17 µM (active)
[2]
  outcome: inactive
[3]
  outcome: inactive
[4]
  outcome: inactive
[5]
  AC50: 0.372 µM (active)
[6]
  outcome: inactive
[10]
  AC50: 16.6 µM (active)
[7]; [13]
  fold change: 0.96 (inactive)
[7]; [14]
  fold change: 0.787
[7]; [15]
  cell count: 2100
[7]; [16]
  cell count: 2190
[11]; MELAS cybrid survival, CellTiter-Glo 48 h, stronger effect = higher value
  z-score: -0.524 (inactive)
[11]; Rieske KO mouse fibroblast survival, CellTiter-Glo 72 h
  z-score: 0.65

## CN(C)C/C=C/C(=O)Nc1cc2c(Nc3ccc(F)c(Cl)c3)ncnc2cc1O[C@H]1CCOC1
[1]
  AC50: 13.2 µM (active)
[2]
  AC50: 23.5 µM (active)
[3]
  AC50: 16.6 µM (active)
[4]
  AC50: 16.6 µM (active)
[5]
  AC50: 8.33 µM (active)
[6]
  AC50: 29.6 µM (active)
[10]
  AC50: 9.34 µM (active)
[12]
  IC50: 4.17 µM (active)
[8]
  SSMD: -10.2
  cell count: 6000
  plate-normalised HSF1 focus index: 0.64 (inactive)
[9]; [17]
  viability: 118% (inactive)
[9]; [18]
  viability: 114% (inactive)
[9]; [19]
  viability: 123% (inactive)
[9]; [20]
  viability: 107% (inactive)
[9]; [21]
  viability: 116% (inactive)
[9]; [22]
  viability: 100% (active)
[9]; [23]
  viability: 97.9% (active)
[9]; [24]
  viability: 99.7% (active)
[9]; [25]
  viability: 107% (inactive)
[9]; [26]
  viability: 80.6% (active)
[9]; [27]
  viability: 117% (inactive)
[9]; [28]
  viability: 99.9% (active)
[9]; [29]
  viability: 70.1% (active)
[9]; [30]
  viability: 66.7% (active)
[9]; [31]
  viability: 102% (inactive)
[9]; [32]
  viability: 96.3% (active)
[9]; [33]
  viability: 67.5% (active)
[9]; [34]
  viability: 69.5% (active)
[9]; [35]
  viability: 122% (inactive)
[9]; [36]
  viability: 94.8% (active)
[9]; [37]
  viability: 62.7% (active)
[9]; [38]
  viability: 63.1% (active)
[9]; [39]
  viability: 120% (inactive)
[9]; [40]
  viability: 94.2% (active)
[9]; [41]
  viability: 6.05% (active)
[9]; [42]
  viability: 46% (active)
[9]; [43]
  viability: 8.68% (active)
[9]; [44]
  viability: 66.6% (active)
[9]; [45]
  viability: 3.87% (active)
[9]; [46]
  viability: 22.5% (active)
[9]; [47]
  viability: 0.219% (active)
[9]; [48]
  viability: 6.79% (active)
